Compounds with a hit are over-represented: about 10% of the library has one in this group of screens.
G9a block: inhibitors of human histone lysine methyltransferase G9a | G9a H3K9 monomethylation, AlphaScreen, 2 h | Potency, µM (highest dose often 102 µM), most hits filed as inhibitors | actives 8.8% (n = 350,000) | AID 504332; also: nearly all actives have a fitted effect of over 75% in size
Target sequence (Q96KQ7 913-1193 limits assumed): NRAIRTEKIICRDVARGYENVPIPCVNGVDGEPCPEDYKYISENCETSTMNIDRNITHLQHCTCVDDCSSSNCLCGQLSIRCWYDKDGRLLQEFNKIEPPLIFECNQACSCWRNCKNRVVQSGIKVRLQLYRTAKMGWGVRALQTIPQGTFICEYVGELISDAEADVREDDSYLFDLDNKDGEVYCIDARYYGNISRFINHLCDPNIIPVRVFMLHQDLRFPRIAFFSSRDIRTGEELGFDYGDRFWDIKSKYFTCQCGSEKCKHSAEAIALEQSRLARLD
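AlphaScreen detection with an anti-monomethyl H3K9 antibody quantified product after a 2 h room-temperature reaction containing 500 nM biotinylated H3K9 peptide, 20 µM SAM and 20 nM enzyme, which had been preincubated 15 min with compound.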
HP1b binding inh: blocks HP1-beta chromodomain binding to methylated histone tails; P83916; AlphaScreen HP1-beta / biotin-H3K9me3 peptide binding; Potency, µM (top dose mostly 114 µM), hits mostly inhibitors; actives 0.56% (n = 390,000); AID 540317; also: nearly all actives have a fitted effect of over 70% in size
Target sequence (P83916 whole entry, looked up): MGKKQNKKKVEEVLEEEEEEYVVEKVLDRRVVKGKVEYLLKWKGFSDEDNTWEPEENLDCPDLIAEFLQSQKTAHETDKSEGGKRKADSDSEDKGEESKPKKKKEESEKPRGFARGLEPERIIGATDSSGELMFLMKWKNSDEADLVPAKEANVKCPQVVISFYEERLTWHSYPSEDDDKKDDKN
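Compound inhibition of the preformed complex between 50 nM HP1-beta and 50 nM biotinylated H3K9me3 peptide was read by AlphaScreen. Buffer was PBS pH 7.4 with 0.01% Tween-20. Incubations ran 30 min at room temperature, with 10 ug/mL donor/acceptor beads.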
JMJD2A Tudor: inhibitors of human JMJD2A Tudor domain; O75164; AlphaScreen JMJD2A-Tudor / H3K4me3 peptide binding; Potency, µM (series often up to 114 µM), usual class: inhibitors; actives 4.4% (n = 390,000); AID 504339; also: nearly all actives have a fitted effect of over 50% in size
BAZ2B inh: blocks human BAZ2B; AlphaScreen BAZ2B-H3K14Ac peptide displacement; actives 4.4% (n = 360,000); Potency, µM (top dose mostly 114 µM), usual class: inhibitors; AID 504333; Q9UIF8; also: nearly all actives have a fitted effect of over 60% in size
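In this displacement format the biotinylated H3(5-23) peptide acetylated at Lys14 serves as ligand at 50 nM, with BAZ2B at 50 nM in PBS pH 7.4 containing 0.01% Tween-20. Donor and acceptor beads are 10 ug/mL final.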
CtBP-E1A blk: inhibitors of CtBP/E1A interaction. AlphaScreen GST-E1A/His-CtBP binding, 1536-well; active compounds read low. activity change, % (no concentration beside the values). actives 0.49% (n = 340,000); in the data active = activity change below about -65%; inconclusive = mostly about -30% to -63%
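GST-E1A and His-tagged CtBP (125 nM each as 5X stock) were preincubated with pin-transferred compound for 2 h at 37 °C in the dark, then glutathione donor and nickel acceptor beads were added for 1 h before AlphaScreen reading.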
Six1-Eya2 blk: blocks human Six1 binding to Eya2 | Q15475+O00167 | AlphaScreen GST-Six1/His-Eya2 binding, biochemical; active compounds read low | activity change, % (no concentration beside the values) | actives 0.56% (n = 360,000); in the data active = activity change below about -65%; inconclusive = mostly about -30% to -63%
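GST-Six1 + His-Eya2 (5X stock: 250/500 nM); Tris pH 8.0, 300 mM NaCl, 0.05% BSA, 0.02% Tween 20; GSH donor/Ni acceptor beads; 1 h 37 °C dark; AlphaScreen readout.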
A number is an active result; - = inactive; ? = inconclusive; . = no result given; [ ] = remark or other dose. Unless noted, calls follow the shape of the dose curve; as a rule, active = well fitted inhibition curve with a large enough effect; inconclusive = small, poorly fitted or top-dose-only effect; inactive = no such curve, though single readings can be large or run the other way.

SMILES	G9a block	HP1b binding inh	JMJD2A Tudor	BAZ2B inh	CtBP-E1A blk	Six1-Eya2 blk
CCn1c(CSc2n[nH]c(N)n2)nc2cc(C(=O)O)ccc21	40µM	-	?	?	-	-
Cc1ccc2nc(-c3ccsc3)c(Nc3ccc(C(C)C)cc3)n2c1	-	-	-	-	.	.
Cc1ccc[n+](-c2nc([O-])sc2/C=N/Nc2ccc([N+](=O)[O-])cc2)c1	11.2µM	-	-	39.8µM	-	-
CCCCNC(=O)c1cc(-c2cccnc2)nc2ccc(S(=O)(=O)NCCCC)cc12	-	-	-	-	.	.
C=C1CCC[C@]2(C)C[C@H]3OC(=O)C(CNCC(OC)OC)[C@H]3CC12 (stereo partly drawn)	79µM	-	-	-	-	-
Fc1ccc(-[n+]2nc(Nc3ccccc3)sc2-c2ccc(OCc3ccccc3)cc2)cc1	.	-	89µM	?	-	-
COc1cc(/C=N/NC(=O)c2cc(C3CC3)[nH]n2)ccc1O	-	-	-	-	.	-
COc1cc(Cl)c(C)cc1NC(=S)NN	6.31µM	-	?	-	-	-
COc1cc(/C=C(\C#N)c2nnc(N3CCOCC3)n2-c2ccccc2)ccc1O	?	-	-	-	.	-
Cc1ccccc1N1CC(O)(c2ccccc2)[N+]2=C1SCC2 (stereo not drawn)	32µM	-	-	-	-	-
CCN(CC)c1ccc(NC(=O)CN2C(=O)c3cccnc3Oc3ccccc32)c(C)c1	8.9µM	-	?	?	.	.
C=CCn1cccc(C(=O)Nc2ccc(Cl)cc2)c1=O	-	-	-	-	-	-
CC/C(O)=C1\C(=O)CCCC1=NCCc1c(C)[nH]c2ccc(C)cc12	-	-	-[11.4 µM]	?	-	-
CCOC(=O)CCCCC(=O)c1[nH]c(=O)[nH]c1CSc1nc(C)cc(=O)[nH]1	?	-	?	50µM	-	-
CCN(Cc1ccncc1)C(=S)NCc1ccccc1	50µM	-	-	-	-	-
CN(C)S(=O)(=O)c1ccc(C(=O)NC2CC(=O)N(c3ccc4c(c3)OCCO4)C2)cc1 (stereo not drawn)	?	-	-	-	.	.
COc1ccc(Cl)c2sc(NC(=O)c3ccc(S(=O)(=O)N4CCOCC4)cc3)nc12	-	-	-	-	.	.
CCOc1ccc(NC(=O)Cn2c(=O)n(CC(=O)NCCc3ccccc3)c(=O)c3sccc32)cc1	-	-	-	-	.	.
COc1ccccc1NC(=O)C(Cc1ccccc1)NS(=O)(=O)c1ccc2c(c1)CCN2C(C)=O (stereo not drawn)	-	-	-	.	.	.
O=C(Cn1nc(C(F)F)cc1C(F)F)NNC(=S)Nc1ccc([N+](=O)[O-])cc1	20µM	-	?	-	-	-
Cc1ccc(NC(=O)CSc2nc3c(c(=O)[nH]2)CCC3)cc1Cl	-	-	-	-	.	.
CC(C(=O)N1c2ccccc2CC1C)N1CCN(S(=O)(=O)c2ccccc2F)CC1 (stereo not drawn)	?	?	3.5µM	28µM	-	-
COC(=O)c1ccc(NC(=O)c2cc(S(=O)(=O)N3CCOCC3)cn2C)cc1	-	-	-	-	.	.
CCC(C)(C)n1nnnc1C(c1ccc(OC)c(OC)c1)N1CCN(c2ccccc2)CC1 (stereo not drawn)	-[12.7 µM]	-	-	-	-	-
CCOc1ccccc1CNC(=O)Cc1ccc(NC(=O)N2CCCCc3ccccc32)cc1	-	-	-	-	.	.
SMILES	G9a block	HP1b binding inh	JMJD2A Tudor	BAZ2B inh	CtBP-E1A blk	Six1-Eya2 blk
O=C1N(c2ccccc2)CCN1c1ccccc1	-[0.501 µM]	-	-	-	.	-
Cc1cccc(C(=O)NNc2ncnc3c2cnn3-c2ccc(C)cc2C)c1	-	-	-	-	.	.
Oc1c(Cl)cc(Cl)cc1CNc1ccc(Br)cn1	-	-	-	-	-75.1	-70.1
Cc1ccc(N2CCN(C(=O)NCc3noc4ccc(C)cc34)CC2)c(C)c1	-	-	-	-	.	.
Cc1cnc(NC(=O)C2COc3ccccc3O2)s1 (stereo not drawn)	35.5µM	-	?	?	-	-
CSC1=NC2(CCCCC2)C2=C(CCCC2)N1	45µM	-	-	-	-	-
Cc1oc(-c2ccc(C(=O)NCc3ccc(N(C)C)cc3)cc2)nc1COc1ccccc1	-	-	-	-	.	.
O=C(NCc1ccccc1)C(=O)Nc1c2c(nn1-c1ccc(F)cc1)CSC2	-	-	-	-	.	.
Cc1ccc(S(=O)(=O)N2CCc3cc(C(=O)NCCc4ccccc4)ccc32)cc1	-	-	-	-	.	.
CCCN(CCC)C(=O)Cn1c(SCc2cccc(F)c2)nc2cccnc21	-	-	-	-	.	.
Cc1cccc(NC(=O)C(=O)NCC(c2cccnc2)N2CCc3ccccc32)c1C (stereo not drawn)	?	-	-	-	.	.

Assay outcomes (PubChem BioAssay)
